High-throughput results deposited in PubChem BioAssay by several laboratories.
Compounds with a hit are over-represented: about 6.7% of the library has one in this group of screens.
GDH-TPI counter-1: counter-screen for M. tuberculosis FBA inhibitors: GDH-TPI coupled enzymes; GDH-TPI coupled enzyme counterscreen, NADH absorbance; 360,000 compounds, 1.2% hits; inhibition, % at 4.8 µM; in the data active means inhibition above about 30%
Anthrax LF inh2: anthrax lethal factor protease inhibition | AID 588501 | multiplex microsphere protease cleavage assay, LF | inhibition, % at 10 µM | P15917 | 360,000 compounds, 0.12% hits; in the data active means inhibition above about 30%; inconclusive means no clear call, values can overlap the other calls
BoNT-F LC inh: inhibitors of Botulinum neurotoxin F light chain protease | Multiplex microsphere protease cleavage assay, flow cytometry | inhibition, % at 10 µM | 360,000 compounds, 0.22% hits | AID 588497; in the data active means inhibition above about 35%, passing the limit was not always enough; inconclusive means no clear call, values can overlap the other calls
BoNT A protease: blocks Botulinum neurotoxin A light chain protease; 360,000 compounds, 0.17% hits; multiplex microsphere protease substrate cleavage, flow cytometry; AID 588499; inhibition, % at 10 µM; in the data active means inhibition above about 30%; inconclusive means no clear call, values can overlap the other calls
Mtb FBA inh: inhibits M. tuberculosis FBA enzyme; P9WQA3; 360,000 compounds, 2.3% hits; inhibition, % at 1 µM; AID 588726; purified M. tuberculosis FBA, fluorescence read-out
Target sequence (P9WQA3 whole entry, looked up): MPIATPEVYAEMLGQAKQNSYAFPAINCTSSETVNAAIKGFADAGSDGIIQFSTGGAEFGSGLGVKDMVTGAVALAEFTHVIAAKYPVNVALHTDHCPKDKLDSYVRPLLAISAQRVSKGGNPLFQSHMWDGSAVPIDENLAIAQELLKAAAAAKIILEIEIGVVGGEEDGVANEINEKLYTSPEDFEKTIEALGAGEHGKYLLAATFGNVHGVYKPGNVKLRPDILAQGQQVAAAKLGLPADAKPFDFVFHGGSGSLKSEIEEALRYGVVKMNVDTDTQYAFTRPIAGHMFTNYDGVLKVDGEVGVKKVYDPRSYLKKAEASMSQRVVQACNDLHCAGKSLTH
Bead autofluor: flagged as autofluorescent in microsphere protease counterscreen; compound autofluorescence counterscreen, microsphere flow cytometry; stronger effect = higher value; 360,000 compounds, 3.1% hits; fluorescence intensity (no concentration beside the values); in the data active means fluorescence intensity above about 16000; inconclusive means no clear call, values can overlap the other calls
Mtb FBA confirm: confirmation of M. tuberculosis fructose-bisphosphate aldolase inhibitors; inhibition, % at 1 µM; purified M. tuberculosis FBA, fluorescence read-out; 5,600 compounds, 78% hits; shares compounds with Mtb FBA inh
GDH-TPI counter-2: GDH-TPI inhibition counter-screen for FBA inhibitors; shares compounds with Mtb FBA inh; GDH-TPI coupled enzyme counterscreen, fluorescence; inhibition, % at 1 µM; 5,600 compounds, 81% hits; in the data active means inhibition above about 10%
GDH-TPI DR: GDH-TPI dose response counter-screen for Mtb FBA; shares compounds with Mtb FBA inh; GDH-TPI coupled enzyme assay, fluorescence, artifact counterscreen; IC50, µM; 170 compounds, 79% hits; AID 652145; call rule not given here
Of the large screens only hits and unclear results are named; the others gave an inactive call (follow-up assays come after a bar, where shown). Unless noted, no stated cut-off is given here; in the data, active means inhibition above about 27%; inactive means the rest.

COc1ccc2[nH]c(C(=O)NCCc3ccccc3)cc2c1	Mtb FBA inh 48 (no result: Anthrax LF inh2, BoNT-F LC inh, BoNT A protease, Bead autofluor) | Mtb FBA confirm inactive | GDH-TPI counter-2 inactive
CCCN(CC(=O)Nc1ccccc1C)C(=O)c1ccc(-c2ccc(C(C)=O)cc2)o1	GDH-TPI counter-1 31, BoNT-F LC inh inconclusive, Mtb FBA inh 73, Bead autofluor inconclusive | Mtb FBA confirm inactive | GDH-TPI counter-2 inactive
CCOc1ccc(-c2cc(C(=O)NCCCN3CCOCC3)c3ccccc3n2)cc1	Mtb FBA inh 35.3 | Mtb FBA confirm 115.7 | GDH-TPI counter-2 87.6
COc1ccc(N2CCN(c3ncnc4c3[nH]c3ccccc34)CC2)cc1	none
O=C(Cc1ccc([N+](=O)[O-])cc1)Nc1cccc(C(=O)N2CCOCC2)c1	none
CCC1=C(OC(=O)N(CC)CC)N2C(=O)OC(=NCC(=O)OC)[C@]2(C)[C@H]2C1=CC[C@H]1C(=O)N(CC)C(=O)[C@H]12	none
Fc1ccc(/C=N/Nc2cc(N3CCOCC3)ncn2)cc1	BoNT-F LC inh inconclusive
O=c1[nH]cnc2c1sc1nc3c(c(-c4ccc(Cl)cc4)c12)CCC3	none
CN(C)C(CNC(=O)c1cc(-c2ccco2)nc2ccccc12)c1ccccc1 (stereo unspecified)	Mtb FBA inh 38 | Mtb FBA confirm inactive | GDH-TPI counter-2 inactive
CCCCOc1ccc(-c2cc(C(F)(F)F)c(C#N)c(SCC(=O)O)n2)cc1	none
COc1cccc(N2CCN(c3nc(C)c(C)c(=O)[nH]3)CC2)c1	none
COc1ccc2[nH]c(=O)c(C(c3nnnn3C3CCCC3)N3CCN(Cc4ccc5c(c4)OCO5)CC3)cc2c1 (stereo unspecified)	none
FC(F)(F)c1cccc(-c2nc3nc(Cl)c(Cl)nc3[nH]2)c1	GDH-TPI counter-1 36.0, Mtb FBA inh 31.3 | Mtb FBA confirm 34.9 | GDH-TPI counter-2 42.0
COc1ccc(CC(=O)Nc2cccc(-c3nnc(-c4ccco4)o3)c2)cc1	none
CCN(C(=O)COC(=O)COc1ccc2c(C)cc(=O)oc2c1)C1CCS(=O)(=O)C1 (stereo unspecified)	none
CC(=O)c1cc2c(ccc3ccccc32)oc1=O	Mtb FBA inh 50 | Mtb FBA confirm 73 | GDH-TPI counter-2 60
CC(C)OC(=O)c1cn(-c2ccccc2)nc1-c1ccco1	none
CCOC(=O)C(C)Oc1cc(C)cc2oc(=O)c3c(c12)CCCC3 (stereo unspecified)	Mtb FBA inh 75 | Mtb FBA confirm 65 | GDH-TPI counter-2 62
O=C(Nc1ccc(Cc2ccncc2)cc1)C1CCC(N2C(=O)C3C4C=CC(C4)C3C2=O)CC1 (stereo unspecified)	none
CCC(CO)Nc1ccn2nc(-c3cccc(Cl)c3)cc2n1 (stereo unspecified)	Mtb FBA inh 31 | Mtb FBA confirm 28 | GDH-TPI counter-2 21
Cc1cc(NC(=O)CSc2nc3ccccc3s2)no1	none
COc1ccc(CN2CCC(C(=O)N(C)CCc3ccc(OC)c(OC)c3)CC2)c(OC)c1	none
CCN1CCN(C(=O)Nc2cccc3ccccc23)CC1	Mtb FBA inh 44 | Mtb FBA confirm 71 | GDH-TPI counter-2 72
CC(=O)Nc1ccc(NC(=O)CCCSc2nc3ccccc3s2)cc1	none
COc1cc2c(cc1O)C[C@H]1NCCc3cc4c(c-2c31)OCO4	Mtb FBA inh 30 | Mtb FBA confirm 108 | GDH-TPI counter-2 89
Cc1cc(O)c(C=Nc2ccc(N3CCOCC3)cc2)c(C)c1Cl	none
CCCn1c(CCC(=O)O)ccc1-c1cccs1	Mtb FBA inh 35 | Mtb FBA confirm 98 | GDH-TPI counter-2 84
Cc1c(NC(=O)c2ccc(Cl)c(S(=O)(=O)N3CCOCC3)c2)c(=O)n(-c2ccccc2)n1C	none
Cc1cccn2c(=O)c3cc(C(=O)NCCc4ccccc4)c(=N)n(Cc4ccco4)c3nc12	Mtb FBA inh 30 | Mtb FBA confirm active | GDH-TPI counter-2 active
O=C(CCNC(=O)c1ccc(Cl)cc1)NCCC1=CCCCC1	none
